# IL-1B inflam inh = inhibitors of inflammasome signaling (IL-1 beta secretion); activity change, % at 57.5 µM; THP-1 LPS/ATP IL-1B secretion, AlphaLISA, 16 h; hits give low values; AID 743279; 360,000 tested, 4.7% active; in the data active = activity change below about -50%; inconclusive = mostly about -30% to -49%
#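 Secreted IL-1B measured by AlphaLISA bead assay after 16 h compound exposure of THP-1 cells; compounds (final up to 57.5 uM) added 1 h before LPS (250 ng/mL) and ATP (1.25 mM) stimulation; lower signal means less secretion.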
# TDP1 cell CPT = DT40-hTDP1 cell growth loss with CPT | chicken DT40 Tdp1-/-;hTDP1 cells + 20 nM CPT, ATP luminescence, 48 h | Potency, µM (top dose mostly 46.2 µM), for the others: at the top dose activity change, negative = growth inhibition, usual class: inhibitors | 420,000 tested, 12% active; also: potency is read from the fitted curve at half-maximal effect; nearly all actives have a fitted effect of over 55% in size
#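 Chicken DT40 Tdp1-/- cells stably complemented with human TDP1 were seeded at 400 cells/well in medium containing 20 nM camptothecin, exposed to pin-transferred compounds, and grown at 37 °C for at least 48 hr. Viability was read as ATP luminescence.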
# DT40 TDP1 no CPT = qHTS for Inhibitors of human tyrosyl-DNA phosphodiesterase 1 (TDP1): qHTS in cells in absence of CPT; DT40 Tdp1-/- hTDP1 cells, no CPT, ATP luminescence, 48 h; Potency, µM (doses to about 46.2 µM), without a hit: at the highest dose activity change, negative = growth inhibition, most hits filed as inhibitors; 420,000 tested, 15% active; also: potency is read from the fitted curve at half-maximal effect; nearly all actives have a fitted effect of over 55% in size
#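 Growth of hTDP1-complemented DT40 Tdp1-knockout cells is measured by ATP luminescence after at least 48 hr compound exposure at 37 °C, with DMSO substituting for the 20 nM CPT used in the parallel screen.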
# HT1080 IDH1KD tx = HT-1080 IDH1 knockdown cell toxicity (counter line). 360,000 tested, 2% active. Potency, µM (doses to about 46.1 µM), inactives show at the highest dose activity, negative = toxicity, actives largely listed as cytotoxic. HT-1080 IDH1 knockdown viability, ATP luminescence, 48 h. AID 686971;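 also: potency is read from the fitted curve at half-maximal effect; 0% = DMSO wells and -100% = cell-free medium wells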
#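 % activity derives from luminescence (CellTiter-Glo), normalised to DMSO and no-cell wells. HT-1080-IDH1KD cells, 750/well, had 48 h compound exposure at 37 °C.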
# HT1080-NT tox = kills 2HG-producing HT-1080-NT fibrosarcoma cells. HT-1080-NT fibrosarcoma viability, CellTiter-Glo ATP luminescence, 48 h. Potency, µM (top dose mostly 46.1 µM), for inactives: at the highest dose activity, negative = less viability, actives largely listed as cytotoxic. AID 686970. 360,000 tested, 1.6% active;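 also: NT is the 2HG producing partner of a matched IDH1 knockdown line; potency is read from the fitted curve at half-maximal effect; 0% = DMSO-treated cells and -100% = media-only wells without cells; nearly all actives have a fitted effect of over 55% in size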
#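 Viability of the 2HG-overproducing fibrosarcoma line after 48 hours of compound exposure at 37 degrees C was determined by luminescence with CellTiter-Glo, and concentration-effect curves were then fitted and categorized.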
# The depositor's hits bear a star; i = inactive; ? = inconclusive; / = no result given; [ ] = another dose, or the depositor's remark. Rows were chosen to be rich in hits. Some 19% of all compounds tested hit in one or more screens of this group. Unless noted, calls follow the shape of the dose curve; as a rule, active = well fitted curve in the direction sought with a large enough effect; inconclusive = small, poorly fitted or top-dose-only effect, or another doubt; inactive = no such curve, though single readings can be large; an effect the other way counts as inactive or inconclusive. Unless noted, % is scaled to controls: 0 for no effect and ±100 for the full control effect.
SMILES,IL-1B inflam inh,TDP1 cell CPT,DT40 TDP1 no CPT,HT1080 IDH1KD tx,HT1080-NT tox
Oc1cc2c(cc1C(c1ccc(Cl)c(Cl)c1)N1CCCC1)OCO2 (stereo unspecified),-99.0*,?,23.1µM*,?,?
Cc1cccc(C)c1OCC(O)CN (stereo unspecified),-59.1*,-2.0%,-12.7%,10.8%,6.1%
C=CCOC(=O)C1=C(C)OC(N)=C(C#N)C1c1ccco1 (stereo unspecified),7.0,?,-1.4%,2.0%,-1.2%
COc1ccccc1/C=N/n1c(N)c(C(=O)NC2CCCCC2)c2nc3ccccc3nc21,-8.9,?,?,1.5%,-4.0%
Cc1ccc(OCCn2cnc3c2c(=O)n(C)c(=O)n3C)cc1,39.3,?,?,0.0%,-3.2%
CSc1ccc(/C=N/NC(=O)c2ccc(C)c(C)c2)cc1,-16.8,?,23.1µM*,-9.3%,-10.0%
COc1cc(CN(CCc2c(C)[nH]c3ccc(C)cc23)C(=S)NC(C)(C)C)cc(OC)c1OC,-24.8,20.6µM*,16.4µM*,-3.7%,-20.3%
O=[N+]([O-])c1ccc(S(=O)(=O)NCc2nc3cccnc3n2Cc2ccccc2Cl)cc1,/,14.6µM*,14.6µM*,/,/
O=C(CSc1ccccc1)Nc1ccc2c(c1)OCO2,-13.0,18.6%,-1.9%,-5.0%,-9.0%
COC(=O)c1c(NC(=O)c2ccc(S(=O)(=O)N3CC(C)OC(C)C3)cc2)sc2c1CCN(C)C2 (stereo unspecified),17.3,?,?,-29.7%,-3.1%
Cc1cc(C)cc(N/C(N)=N/c2nc(C)cc(C)n2)c1,-102.5*,?,?,1.0%,4.8%
COc1cccc(-c2noc(C3CCCN(C(=O)CC(C)(C)C)C3)n2)c1 (stereo unspecified),16.6,16.4µM*,?,-1.0%,-3.0%
COc1ccc([C@H]2C[C@@H](O)[C@H](n3cc(COC(=O)c4ccccc4)nn3)CN2C(=O)c2cccs2)cc1,27.5,?,?,5.5%,4.9%
CCn1c(O)c(/C=C2\C=Nc3ccccc32)sc1=Nc1ccc(C)cc1,-2.9,?,?,10.9%,2.2%
Cc1cc(-c2cc(F)cc3c2OC(CNC(=O)[C@@H]2CCC(=O)N2)C3)ccc1F (stereo partly specified),/,1.8%[9.04 µM],-17.3%,/,/
CCCCn1c(=O)c2oc3ccccc3c2n(Cc2ccc(C)cc2)c1=O,/,-3.8%,?,/,/
Cc1ccc(S(=O)(=O)NCCCNS(=O)(=O)c2ccccc2[N+](=O)[O-])cc1,-3.3,?,-22.5%,-3.6%,0.0%
Cn1cnc(S(=O)(=O)N2CCCCC2c2cc(C(=O)Nc3ccccc3Cl)no2)c1 (stereo unspecified),24.3,-18.1%,-16.5%,-0.6%,1.4%
COc1ccc(OC)c(Nc2ncnc3c2cnn3-c2cccc(C)c2)c1,6.2,5.17µM*,4.61µM*,7.08µM*,7.08µM*
O=C(O)C(=Cc1cccc([N+](=O)[O-])c1)c1ccc(Cl)cc1,-5.1,?,?,6.7%,-0.8%
O=c1[nH]c(CN2CCN(c3ccc(O)cc3)CC2)nc2scc(-c3ccc(Cl)cc3)c12,0.0,3.66µM*,4.61µM*,20.6µM*,?
COC1Cc2ccccc2N(C(=O)N2CCN(CCO)CC2)c2ccccc21 (stereo unspecified),0.0,-10.3%,-35.9%,20.1%,14.0%
CCOC(=O)c1ccc(NC(=S)N(CCCN(CC)CC)Cc2ccco2)cc1,-55.4*,9.0%,-26.7%,-20.5%,-12.8%
CC(NC(=O)/C(C#N)=C1\N=C(NC(=O)c2cccs2)c2ccccc21)c1ccccc1 (stereo unspecified),0.0,?,16.4µM*,-14.3%,-9.4%
COc1cccc(NC(CNS(=O)(=O)c2ccc(Cl)cc2)c2ccccc2)c1 (stereo unspecified),/,?,16.4µM*,/,/
